# Bioassay records as filed in PubChem BioAssay.
# This is a sample that favours compounds with a hit; in the whole collection about 11% have one here.
# Sm TGR inh – blocks Schistosoma mansoni thioredoxin glutathione reductase; 3% of 360,000 active; purified TGR, DTNB reduction, TNB absorbance 405 nm; Potency, µM (highest dose often 114 µM), for inactives: at the highest dose activity change, negative = inhibition, actives largely listed as inhibitors; note: % is set by controls: 0 for no effect and ±100 for the full control effect; nearly all actives have a fitted effect of over 60% in size
#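 Kinetic colorimetric format: TGR-catalysed, NADPH-driven DTNB reduction monitored via TNB absorbance. Enzyme dispensed at 20 nM; compound exposure 15 min at room temperature before reaction start.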
# Pf growth 96h – P. falciparum growth inhibition at 96 hour, primary screen for plastid delayed-death inhibitors; P. falciparum luciferase reporter growth, 96 h; Potency, µM (highest dose often 28.7 µM), for inactives: at the top dose activity change, negative = inhibition, hits mostly inhibitors; 6.9% of 320,000 active; AID 504834; note: % is set by controls: 0 for no effect and ±100 for the full control effect
#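 Readout is luminescence from an integrated firefly luciferase in P. falciparum. Red cells, 2% hematocrit and 0.05% parasitemia final, were cultured with compound through two parasite generations (96 hours) at 37 C, 5% CO2.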
# AMA1 RON2 block – disrupts binding of P. falciparum AMA1 to RON2; AlphaScreen AMA1-biotinylated RON2 peptide binding; Potency, µM (top dose mostly 58.2 µM), for the others: top-dose activity change, negative = inhibition, hits mostly inhibitors; AID 720542; 0.2% of 360,000 active;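 note: 0% = vehicle wells and -100% = peptide control; nearly all actives have a fitted effect of over 45% in size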
#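 AMA1 (3D7) with his tag at 25 nM final met compounds first, then biotinylated RON2 peptide at 25 nM; detection used donor plus acceptor beads, 10 µg/mL apiece, read by AlphaScreen after 30 min at room temperature.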
# Pf growth 48h – inhibits P. falciparum growth in the first generation, 48 h. AID 504832. 5.9% of 310,000 active. Potency, µM (titrated, usually from 28.7 µM), for inactives: at the highest dose activity change, negative = inhibition, most hits filed as inhibitors. P. falciparum luciferase growth in erythrocytes, 48 h; note: % is set by controls: 0 for no effect and ±100 for the full control effect
#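 Luminescence readout; reporter = integrated firefly luciferase in P. falciparum. RBC culture at 2% hematocrit, 0.1% parasitemia final, 37 C/5% CO2; decreased signal taken as growth inhibition.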
# NS1 inh – blocks influenza NS1 protein function. Potency, µM (highest dose often 46.1 µM), inactives show at the top dose activity, positive = more growth. 0.4% of 270,000 active. AID 2326; calls by dose curve; note: actives are rising curves; nearly all actives have a fitted effect of over 50% in size
#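 Growth recovery, yeast-based: influenza A NS1 expressed in S. cerevisiae causes slow growth, and suppressors are detected by OD600. The parent strain without NS1 is used as positive control.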
# Active calls of the source: *; i = inactive; ? = inconclusive; . = no result shown; [ ] = dose if it differs, or a comment. Unless noted, calls come from the whole dose curve; as a rule, active = well fitted curve in the direction sought with a large enough effect; inconclusive = small, poorly fitted or top-dose-only effect, or another doubt; inactive = no such curve, though single readings can be large; an effect the other way counts as inactive or inconclusive. Potency is the fitted concentration of half-maximal effect.
SMILES,Sm TGR inh,Pf growth 96h,AMA1 RON2 block,Pf growth 48h,NS1 inh
CCOc1cc2c(cc1OCC)C(CC(=O)O)N(C(=O)Nc1ccc(Br)c(C)c1)CC2 (centres undefined),-2.2%,.,.,.,.
Cc1ccc(OCc2nnc(SCc3ccc(C#N)cc3)n2-c2ccc(C)cc2)cc1,5.8%,.,-14.3%,13.1µM*,5.3%
COc1cc(C(=O)OCC(=O)N(C)Cc2ccccc2)cc(OC)c1OC,4.8%,?,2.6%,?,-6.9%
Cc1cc(NC(=O)CS(=O)(=O)c2cn(Cc3cccc(F)c3)c3ccccc23)no1,-28.5%,?,-3.4%,.,-29.1%
O=C(Nc1ccncc1)c1cccc(S(=O)(=O)N2CCN(c3ccc(F)cc3)CC2)c1,1.5%,11.7µM*,-27.0%,?,.
O=C(NCCCCc1ccccc1)c1cccc(NC(=O)C2CCCCC2)c1,.,.,-8.8%,.,.
CCN(CC)c1ccc(CC2C(=O)N(C)C(=O)N(C)C2=O)cc1,14.1µM*,14.7%,-21.0%,?,-14.6%
Cc1ccc(NS(=O)(=O)c2ccc(Cl)c(C(=O)Nc3ccccc3-c3nc4ccccc4[nH]3)c2)cc1C,4.6%,11.7µM*,-11.2%[2.32 µM],10.4µM*,?
C=CCNC1=C(Cl)C(=O)N(c2ccccc2Cl)C1=O,44.7µM*,.,23.2%,3.1%,-12.6%
CCc1ccccc1N(C(=O)c1snc(C(N)=O)c1N)C(C(=O)NCC1CCCO1)c1ccc(OC)c(OC)c1 (centres undefined),-21.3%,44.0%,-7.6%,11.7µM*,0.6%
COc1cccc(N2CCN(C(=O)c3cc4c(OC)c(OC)c(OC)cc4[nH]3)CC2)c1,-5.2%,7.38µM*,-1.5%,.,0.5%
Cc1ccc2c(c1)C(c1ccccc1)N(C(=O)CC(C)C)CC(=O)N2 (centres undefined),3.6%,?,-11.9%,?,-2.4%
C[C@H]1CN([C@@H](C)CO)S(=O)(=O)c2ccc(C#Cc3cccnc3)cc2O[C@@H]1CN(C)C(=O)Nc1ccc2c(c1)OCO2,.,.,-11.9%,.,.
CCN(CC)C(=O)Nc1ccc(OC[C@H](O)CNC(C)(C)C)c(C(C)=O)c1,.,-30.1%,.,-18.3%,.
NC(=O)c1nsc(C(=O)N(c2ccc(F)cc2)C(C(=O)NCC2CCCO2)c2c[nH]c3ccccc23)c1N (centres undefined),25.1µM*,?,-13.6%,?,8.8%
CN1C(=O)c2ccccc2N(C)C1c1ccc2c(c1)OCO2 (centres undefined),-2.5%,-24.1%,0.8%,10.4µM*,-24.9%
COc1ccc(N2CCN(C(c3cc(OC)ccc3OC)c3nnnn3Cc3ccco3)CC2)cc1 (centres undefined),-32.0%,?,?,13.1µM*,-9.2%
COc1cccc(OC)c1C(=O)NNC(=O)c1cccc(COc2ccc3c(c2)CCC3)c1,-16.0%,i,115.1%,2.33µM*,7.0%
COc1cc(/C=N/NC(=O)c2cccc([N+](=O)[O-])c2)ccc1OCc1ccccc1,2.5%,9.28µM*,4.6%,16.5µM*,17.5%
COC(=O)c1nc(NC(C)=O)n[nH]1,1.4%,?,.,-12.1%,-1.6%
COC(=O)c1[nH]c2ccc(F)cc2c1NC(=O)CCN1CCN(C(=O)c2ccco2)CC1,-22.3%,?,.,34.8%,-4.2%
O=C(COC(=O)c1ccc[nH]c1=O)Nc1cc(S(=O)(=O)N2CCCCCC2)ccc1Cl,-1.8%,0.4%,5.6%,6.0%,.
CCN(Cc1ccc(C#CCCO)cc1)CC1CCCN(CCc2cccc(F)c2)C1 (centres undefined),11.3%,-22.0%,-12.4%,4.65µM*,2.4%
CCOc1ccc(NC(=O)CN(C)C(=O)c2cc(S(=O)(=O)N3CCCCC3)ccc2Cl)cc1OCC,-4.0%,?,-5.3%,-2.4%,.
COc1cccc(/C=C2\SC(=O)N(CCC(=O)N3CCCCC3CCO)C2=O)c1 (centres undefined),-5.0%,10.4µM*,10.2%,?,-19.7%
SMILES,Sm TGR inh,Pf growth 96h,AMA1 RON2 block,Pf growth 48h,NS1 inh
CC1CC(C)CN(C(=O)CNC(=O)c2ccc3ccccc3c2)C1 (centres undefined),3.3%,-8.3%,3.8%,-7.6%,0.0%
CCCN(CC(=O)Nc1ccccc1C)C(=O)C1CCN(c2ncnc3sc(C)c(C)c23)CC1,5.2%,7.38µM*,85.1%,?,.
Cc1ccc(-c2nc3scc(CCNC(=O)Cc4ccc(Cl)cc4)n3n2)cc1,-5.6%,.,.,.,.
COc1ccccc1CNC(=O)/C(C#N)=C/c1ccc(OC)c(OC)c1OC,18.9%,0.4%,-1.0%,?,0.2%
O=C(Nc1nc2ccccc2n1Cc1ccccc1)c1ccco1,-9.8%,.,-0.6%,13.1µM*,?
CC(=O)Nc1ccc(Nc2cc(C)nc3c(-c4ccccc4)c(C)nn23)cc1,10.6%,3.7µM*,59.7%,?,-20.3%
N#Cc1ccccc1S(=O)(=O)N1CCN(C(=O)Cc2coc3cc(O)ccc23)CC1,-21.0%,?,-2.5%,?,.
CC(=O)Nc1ccc(SC[C@H](CC(C)C)N2CCN(CCc3ccccc3)CCC2=O)cc1,?,7.38µM*,3.4%,9.28µM*,-2.6%
COc1ccc(C(C(=O)NCC2CCCO2)N(C(=O)CNC(=O)c2ccco2)c2cc(C)cc(C)c2)cc1OC (centres undefined),0.0%,2.9%,1.5%,0.0%,13.2%
Cc1cc(NC(=O)C2CC(c3ccc(F)cc3)=NO2)no1 (centres undefined),0.2%,5.22µM*,-1.0%,.,-4.5%
CN(C(=S)NC(=O)Cc1ccccc1)c1ccccc1,.,4.6%,6.6%,10.3%,1.5%
CCN(CC)S(=O)(=O)c1ccc(C(=O)NCC(c2cccs2)N2CCOCC2)cc1 (centres undefined),-7.9%,?,26.0%,-14.2%,-13.2%
COc1ccc(NC(=O)c2ccco2)cc1NC(=O)COc1cc(C)ccc1C(C)C,-2.6%,.,.,.,.
COc1ccc(N2CCN(C(=O)c3cccc(NC(=O)c4nsc5ccccc45)c3)CC2)cc1,-1.6%,.,.,.,.
COc1cc(/C=C2/CCCC(C(=O)C(F)(F)F)=C2O)ccc1O,35.5µM*,32.0%,7.8%,11.6%,8.4%
CCOCc1c(C(=O)Nc2ccccc2N2CCN(C)CC2)oc2ccccc12,-0.9%,13.1µM*,-29.5%,?,.
COCCn1c(SCC(=O)Nc2ccccc2C(F)(F)F)nc2ccccc2c1=O,8.4%,?,1.7%,36.1%,-16.3%
CCNc1nc(NCC)nc(N/N=C/c2ccc([N+](=O)[O-])o2)n1,-29.5%,4.15µM*,5.3%,.,4.2%
O=C(c1cnn2c(C(F)F)cc(-c3ccccc3)nc12)N1CCN2CCCC2C1 (centres undefined),?,.,5.1%,?,0.0%
O=C(O)Cn1c(=O)n(Cc2ccccc2)c2ccccc21,5.4%,?,6.3%,8.4%,5.4%
O=C(NCc1ccccc1F)C1CCN(S(=O)(=O)c2ccccc2)CC1,-13.0%,29.9%,-4.6%,-7.7%,6.4%
